Results from PubChem BioAssay (EPA / NIEHS).
Inconclusive results are not listed. Active and inactive are the calls of the source. The calls were made as follows, unless noted: active = hit-call score of the fitted dose curve at least 0.9, where 1 is the maximum; inactive = score below 0.9.

Assays:
[1] = BSK_LPS_PGE2: BioMAP Diversity Plus: LPS Assay for Prostaglandin E2 (PGE2) Biomarker Activity (AID 2283082); conditions: primary human HUVEC with PBMC; actives raise or lower the signal;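 as to AC50: secreted prostaglandin E2 measured by ELISA in LPS-stimulated co-culture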
Method in brief: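 Primary human endothelial cells and blood mononuclear cells, co-cultured with LPS, receive test chemical; PGE2 ELISA follows at 24 h, with SRB-stained parallel cultures flagging cytotoxicity.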

[2] = read-out: Macrophage colony-stimulating factor (MCSF), CSF1 (gene 1435); test: BSK_LPS_MCSF: BioMAP Diversity Plus: LPS Assay for Macrophage colony-stimulating factor (MCSF) Biomarker Activity (AID 2283083); conditions: primary human HUVEC with PBMC; actives raise or lower the signal
Method in brief: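 ELISA readout of M-CSF after 24 h compound exposure in a human endothelial/PBMC co-culture. Activity, in either direction, is fitted relative to DMSO vehicle.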

[3] = read-out: Tissue Factor, F3 (gene 2152); test: BSK_LPS_TissueFactor: BioMAP Diversity Plus: LPS Assay for Tissue Factor Biomarker Activity (AID 2283084); conditions: primary human HUVEC with PBMC; actives raise or lower the signal
Method in brief: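 ELISA signal for cell-surface Tissue Factor (CD142) was read 24 h after compound dosing of an LPS-stimulated human endothelial–PBMC primary co-culture. Gain or loss of signal was scored relative to DMSO.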

[4] = read-out: Tumor necrosis factor (Homo sapiens) (UniProt P01375); test: BSK_LPS_TNFa: BioMAP Diversity Plus: LPS Assay for Tumour Necrosis Factor alpha (TNFa) Biomarker Activity (AID 2283085); conditions: primary human HUVEC with PBMC; actives raise or lower the signal;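 as to AC50: TNFa protein level quantified by ELISA in the co-culture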
Method in brief: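 ELISA-based TNFa endpoint in a human endothelial–PBMC co-culture sampled 24 h post-exposure. Curves were fitted in both directions using DMSO as baseline of activity.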

[5] = read-out: Vascular cell adhesion molecule 1 (VCAM1), VCAM1 (gene 7412); test: BSK_LPS_VCAM1: BioMAP Diversity Plus: LPS Assay for Vascular cell adhesion molecule 1 (VCAM1) Biomarker Activity (AID 2283086); conditions: primary human HUVEC with PBMC; actives raise or lower the signal
Method in brief: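 Measured by ELISA: VCAM-1 in LPS-activated HUVEC/PBMC co-cultures 24 h after treatment. Values reflect bidirectional fitting with DMSO as baseline.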

CD38, CD38 (gene 952) = test: BSK_SAg_CD38: BioMAP Diversity Plus: SAg Assay for CD38 Biomarker Activity (AID 2283087); conditions: primary human HUVEC with PBMC; actives raise or lower the signal
Method in brief: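 Measures CD38 on a human endothelial/PBMC co-culture driven by SEB and TSST-1, 24 h after compound exposure, using ELISA with fluorescence detection; DMSO defines baseline for bidirectional curve fitting.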

CD40, CD40 (gene 958) = test: BSK_SAg_CD40: BioMAP Diversity Plus: SAg Assay for CD40 Biomarker Activity (AID 2283088); conditions: primary human HUVEC with PBMC; actives raise or lower the signal
Method in brief: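 Compounds were dosed onto a human primary endothelial–PBMC co-culture, and after 24 h CD40 was quantified by ELISA using a fluorescence signal. Activity in either direction was fitted relative to DMSO.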

CD69, CD69 (gene 969) = test: BSK_SAg_CD69: BioMAP Diversity Plus: SAg Assay for CD69 Biomarker Activity (AID 2283089); conditions: primary human HUVEC with PBMC; actives raise or lower the signal
Method in brief: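 ELISA, fluorescence read-out: CD69 on human umbilical vein endothelial cell + PBMC co-culture, 24 h post-dosing. Gain or loss of signal fitted bidirectionally against DMSO baseline.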

[6] = read-out: Monocyte Chemoattractant Protein-1 (MCP1), CCL2 (gene 6347); test: BSK_SAg_MCP1: BioMAP Diversity Plus: SAg Assay for Monocyte Chemoattractant Protein-1 (MCP1) Biomarker Activity (AID 2283090); conditions: primary human HUVEC with PBMC; actives raise or lower the signal
Method in brief: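 Values derive from bidirectional fitting of ELISA-measured MCP1 against DMSO controls. Readings were taken 24 h after dosing human vascular endothelial cells co-cultured with peripheral blood mononuclear cells under superantigen stimulation.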

[7] = read-out: E-selectin (Homo sapiens) (UniProt P16581); test: BSK_SAg_Eselectin: BioMAP Diversity Plus: SAg Assay for Eselectin Biomarker Activity (AID 2283091); conditions: primary human HUVEC with PBMC; actives raise or lower the signal
Method in brief: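 Co-culture: HUVEC + PBMC. Dose compound; 24 h. ELISA for E-selectin. Bidirectional fit vs DMSO.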

[8] = read-out: Monokine induced gamma interferon (MIG), CXCL9 (gene 4283); test: BSK_SAg_MIG: BioMAP Diversity Plus: SAg Assay for Monokine induced gamma interferon (MIG) Biomarker Activity (AID 2283092); conditions: primary human HUVEC with PBMC; actives raise or lower the signal
Method in brief: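 ELISA readout of MIG/CXCL9; primary human umbilical vein endothelial cells co-cultured with peripheral blood mononuclear cells; 24 h post-dose; gain/loss fit vs DMSO baseline.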

[9] = BSK_SAg_PBMCCytotoxicity: PBMC Cytotoxicity Assessment in the BioMAP Diversity Plus: SAg Assay (AID 2283093); conditions: primary human HUVEC with PBMC;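 also: PBMC viability measured as Alamar Blue reduction fluorescence at 546/580 nm; fitted both ways against DMSO so a hit may be loss or gain of signal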;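 as to AC50: PBMC superantigen activated with SEB plus TSST-1 one hour after compound addition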
Method in brief: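 Alamar Blue reduction (6 h, 546/580 nm) reports PBMC cytotoxicity after 90 h superantigen activation (SEB, TSST-1; 20 ng/mL final each) with 1 h compound pre-treatment. Gain or loss of signal fitted versus DMSO.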

[10] = read-out: Interleukin-8 (IL8), CXCL8 (gene 3576); test: BSK_SAg_IL8: BioMAP Diversity Plus: SAg Assay for Interleukin-8 (IL8) Biomarker Activity (AID 2283094); conditions: primary human HUVEC with PBMC; actives raise or lower the signal
Method in brief: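 Primary human endothelial cells with PBMC, exposed 24 h; IL-8 determined by ELISA, analysed bidirectionally relative to DMSO.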

[11] = BSK_SAg_Proliferation: Cell Proliferation Assessment in the BioMAP Diversity Plus: SAg Assay (AID 2283095); conditions: primary human HUVEC with PBMC;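 also: relative cell number as total protein by SRB absorbance in sub-confluent culture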
Method in brief: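 A human primary co-culture of umbilical vein endothelium and blood mononuclear cells receives compound; relative cell number is quantified at 96 h by SRB staining and 560 nm absorbance, with DMSO-referenced bidirectional curve fitting.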

[12] = BSK_SAg_SRB: Viability Assessment in the BioMAP Diversity Plus: SAg Assay (AID 2283096); conditions: primary human HUVEC with PBMC;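 also: cells read one day after compound addition; hits may be either gain or loss of signal compared with DMSO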
Method in brief: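 This overt-cytotoxicity endpoint quantifies protein in human endothelial/PBMC co-cultures at 24 h using SRB absorbance (560 nm) after trichloroacetic acid fixation. Values reflect signal change from the DMSO negative control, fitted bidirectionally.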

[13] = biological target: human CYP19A1, CYP19A1 (gene 1588) (UniProt P11511); test: NVS_ADME_hCYP19A1: NovaScreen (NVS) CYP450-related Enzyme Activity (ADME) Assay for human CYP19A1 (AID 2283098; active = hit-call score of the fitted dose curve at least 0.9, where 1 is the maximum;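 as to AC50: potency for inhibitors seen as loss of fluorescent enzyme signal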)
Chain of human CYP19A1, CYP19A1 (gene 1588) (P11511 whole entry, looked up): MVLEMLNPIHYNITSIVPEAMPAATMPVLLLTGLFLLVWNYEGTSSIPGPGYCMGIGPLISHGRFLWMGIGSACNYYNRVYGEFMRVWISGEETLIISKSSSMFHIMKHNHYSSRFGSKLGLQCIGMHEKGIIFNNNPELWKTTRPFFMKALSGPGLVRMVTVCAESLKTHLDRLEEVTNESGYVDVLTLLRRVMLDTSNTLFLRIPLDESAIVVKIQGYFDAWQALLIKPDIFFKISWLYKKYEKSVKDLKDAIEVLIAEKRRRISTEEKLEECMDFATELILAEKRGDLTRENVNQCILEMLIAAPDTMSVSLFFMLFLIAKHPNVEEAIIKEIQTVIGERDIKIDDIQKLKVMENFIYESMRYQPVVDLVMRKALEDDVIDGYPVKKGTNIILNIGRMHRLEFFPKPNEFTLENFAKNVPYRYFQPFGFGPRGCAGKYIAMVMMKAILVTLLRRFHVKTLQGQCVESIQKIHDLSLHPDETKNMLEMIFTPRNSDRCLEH
Method in brief: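 Compounds were first screened at 10 uM in duplicate against purified enzyme, with a fluorogenic substrate and fluorescence intensity detection after 0.5 h. Inhibition appears as reduced signal against acetonitrile control.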

[14] = biological target: human CYP1A2, CYP1A2 (gene 1544) (UniProt P05177); test: NVS_ADME_hCYP1A2: NovaScreen (NVS) CYP450-related Enzyme Activity (ADME) Assay for human CYP1A2 (AID 2283102; active = hit-call score of the fitted dose curve at least 0.9, where 1 is the maximum;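 as to AC50: fluorescence from turnover of a fluorogenic substrate by recombinant insect-cell CYP1A2; potency for inhibition since loss of fluorescence marks reduced CYP1A2 activity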)
Chain of human CYP1A2, CYP1A2 (gene 1544) (P05177 whole entry, looked up): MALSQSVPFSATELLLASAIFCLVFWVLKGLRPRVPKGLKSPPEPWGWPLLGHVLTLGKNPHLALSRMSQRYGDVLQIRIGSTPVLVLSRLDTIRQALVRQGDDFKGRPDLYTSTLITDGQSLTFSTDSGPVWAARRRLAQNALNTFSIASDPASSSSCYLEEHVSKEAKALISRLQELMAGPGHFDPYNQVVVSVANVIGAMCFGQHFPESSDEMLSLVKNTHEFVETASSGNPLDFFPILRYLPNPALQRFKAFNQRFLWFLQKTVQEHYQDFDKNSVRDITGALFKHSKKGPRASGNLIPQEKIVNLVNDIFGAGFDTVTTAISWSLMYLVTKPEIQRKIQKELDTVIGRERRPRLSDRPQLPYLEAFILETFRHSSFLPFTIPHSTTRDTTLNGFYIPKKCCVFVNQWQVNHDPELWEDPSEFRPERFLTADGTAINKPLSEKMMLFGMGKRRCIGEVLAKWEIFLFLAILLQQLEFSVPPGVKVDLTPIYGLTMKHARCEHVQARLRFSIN
Method in brief: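 rec. hCYP1A2 (insect cells), cell-free; fluorogenic substrate; 0.5 h; FI read. Baseline = acetonitrile; signal loss = inhibition. 10 uM duplicate primary → conc. series for actives.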

[15] = biological target: human CYP2A6, CYP2A6 (gene 1548) (UniProt P11509); test: NVS_ADME_hCYP2A6: NovaScreen (NVS) CYP450-related Enzyme Activity (ADME) Assay for human CYP2A6 (AID 2283099; active = hit-call score of the fitted dose curve at least 0.9, where 1 is the maximum)
Chain of human CYP2A6, CYP2A6 (gene 1548) (P11509 whole entry, looked up): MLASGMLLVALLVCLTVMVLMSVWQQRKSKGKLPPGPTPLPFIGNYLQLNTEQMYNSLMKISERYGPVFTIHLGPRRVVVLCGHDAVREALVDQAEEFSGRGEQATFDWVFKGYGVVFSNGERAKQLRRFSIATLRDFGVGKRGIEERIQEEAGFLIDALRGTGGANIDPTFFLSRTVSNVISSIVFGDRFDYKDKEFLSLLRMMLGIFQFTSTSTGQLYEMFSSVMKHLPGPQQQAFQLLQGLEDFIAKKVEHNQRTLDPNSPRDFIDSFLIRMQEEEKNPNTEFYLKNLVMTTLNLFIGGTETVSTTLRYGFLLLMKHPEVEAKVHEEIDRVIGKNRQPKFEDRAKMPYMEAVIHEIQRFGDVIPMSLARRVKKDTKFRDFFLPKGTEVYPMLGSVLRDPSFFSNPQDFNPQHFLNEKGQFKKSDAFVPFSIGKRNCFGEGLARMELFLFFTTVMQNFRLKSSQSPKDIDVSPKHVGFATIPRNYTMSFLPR
Method in brief: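 Fluorescent substrate turnover by recombinant CYP2A6 (insect cell source), 0.5 h read. Screen: 10 uM, duplicate; threshold hits (e.g. 30% inhibition) → singleton concentration-response, top 20 uM. Positive and negative controls on every plate.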

[16] = biological target: human CYP2B6, CYP2B6 (gene 1555) (UniProt P20813); test: NVS_ADME_hCYP2B6: NovaScreen (NVS) CYP450-related Enzyme Activity (ADME) Assay for human CYP2B6 (AID 2283101; active = hit-call score of the fitted dose curve at least 0.9, where 1 is the maximum)
Chain of human CYP2B6, CYP2B6 (gene 1555) (P20813 whole entry, looked up): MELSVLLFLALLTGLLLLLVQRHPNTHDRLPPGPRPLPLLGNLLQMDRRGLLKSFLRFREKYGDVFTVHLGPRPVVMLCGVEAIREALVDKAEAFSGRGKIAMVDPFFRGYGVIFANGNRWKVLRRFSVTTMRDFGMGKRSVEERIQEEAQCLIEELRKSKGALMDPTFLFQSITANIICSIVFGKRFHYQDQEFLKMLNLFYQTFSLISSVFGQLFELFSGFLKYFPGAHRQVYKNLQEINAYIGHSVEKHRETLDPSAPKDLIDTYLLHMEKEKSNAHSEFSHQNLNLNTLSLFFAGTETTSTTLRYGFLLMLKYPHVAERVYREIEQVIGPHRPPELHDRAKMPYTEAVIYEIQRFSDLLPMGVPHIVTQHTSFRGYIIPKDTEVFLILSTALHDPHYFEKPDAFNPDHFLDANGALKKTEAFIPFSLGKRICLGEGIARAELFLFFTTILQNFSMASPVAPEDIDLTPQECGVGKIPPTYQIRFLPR
Method in brief: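 Fluorescence-based enzyme activity of recombinant human CYP2B6, measured 1 h post-dose against acetonitrile vehicle baseline. Screened at a single concentration of 10 uM in duplicate before concentration-response follow-up.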

[17] = biological target: human CYP2D6, CYP2D6 (gene 1565) (UniProt P10635); test: NVS_ADME_hCYP2D6: NovaScreen (NVS) CYP450-related Enzyme Activity (ADME) Assay for human CYP2D6 (AID 2283107; active = hit-call score of the fitted dose curve at least 0.9, where 1 is the maximum)
Chain of human CYP2D6, CYP2D6 (gene 1565) (P10635 whole entry, looked up): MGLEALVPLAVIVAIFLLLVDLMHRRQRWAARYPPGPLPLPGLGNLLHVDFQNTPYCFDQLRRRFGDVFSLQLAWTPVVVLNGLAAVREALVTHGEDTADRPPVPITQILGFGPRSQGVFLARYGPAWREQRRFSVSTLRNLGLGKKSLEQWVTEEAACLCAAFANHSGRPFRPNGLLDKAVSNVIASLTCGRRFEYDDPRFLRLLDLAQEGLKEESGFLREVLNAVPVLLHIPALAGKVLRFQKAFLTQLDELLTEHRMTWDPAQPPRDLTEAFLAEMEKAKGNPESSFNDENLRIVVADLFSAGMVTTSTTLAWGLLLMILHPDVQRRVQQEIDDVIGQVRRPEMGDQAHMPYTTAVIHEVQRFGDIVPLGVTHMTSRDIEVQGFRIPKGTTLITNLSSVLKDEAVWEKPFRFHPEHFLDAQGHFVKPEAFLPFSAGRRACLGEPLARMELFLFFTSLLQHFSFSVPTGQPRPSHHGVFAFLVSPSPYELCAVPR
Method in brief: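 Insect-cell recombinant enzyme + fluorogenic substrate, cell-free; 1 h incubation; fluorescence intensity readout. Acetonitrile = neg. ctrl/baseline. Single-point 10 uM, duplicate; follow-up concentration series.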

Measured: AC50

Chain of E-selectin (Homo sapiens) (P16581 whole entry, looked up): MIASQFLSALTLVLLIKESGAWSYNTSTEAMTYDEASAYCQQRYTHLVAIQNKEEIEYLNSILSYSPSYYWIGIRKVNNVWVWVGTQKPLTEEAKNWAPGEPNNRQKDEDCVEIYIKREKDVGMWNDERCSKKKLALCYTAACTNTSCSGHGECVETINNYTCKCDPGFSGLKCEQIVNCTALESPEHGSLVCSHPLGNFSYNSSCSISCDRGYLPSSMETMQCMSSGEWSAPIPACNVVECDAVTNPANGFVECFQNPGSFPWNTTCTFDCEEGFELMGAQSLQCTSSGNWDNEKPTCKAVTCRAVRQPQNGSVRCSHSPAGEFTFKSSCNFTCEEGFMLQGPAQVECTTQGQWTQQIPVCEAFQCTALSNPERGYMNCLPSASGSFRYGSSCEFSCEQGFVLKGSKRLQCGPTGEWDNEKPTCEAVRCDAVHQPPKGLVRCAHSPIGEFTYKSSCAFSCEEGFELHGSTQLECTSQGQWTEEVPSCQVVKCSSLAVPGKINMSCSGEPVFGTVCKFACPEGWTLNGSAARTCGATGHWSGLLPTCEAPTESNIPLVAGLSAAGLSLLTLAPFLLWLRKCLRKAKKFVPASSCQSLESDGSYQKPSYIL
Chain of Tumor necrosis factor (Homo sapiens) (P01375 whole entry, looked up): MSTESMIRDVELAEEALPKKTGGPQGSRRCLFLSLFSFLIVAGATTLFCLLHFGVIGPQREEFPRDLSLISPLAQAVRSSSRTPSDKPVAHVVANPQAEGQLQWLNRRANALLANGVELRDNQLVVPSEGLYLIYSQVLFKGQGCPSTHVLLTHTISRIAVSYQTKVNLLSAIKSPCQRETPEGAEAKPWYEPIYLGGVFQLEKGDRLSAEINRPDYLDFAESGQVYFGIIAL

COC(=O)CSc1cc(N=c2sc(=O)n3n2CCCC3)c(F)cc1Cl
inactive: [1] | [2] | [3] | [5] | CD38, CD38 (gene 952) | CD40, CD40 (gene 958) | CD69, CD69 (gene 969) | [6] | [7] | [8] | [9] | [10] | [11] | [12] | [13] | [14]
active: [4] 9.6 µM

CCOC(=O)C(C)Oc1ccc(Oc2cnc3cc(Cl)ccc3n2)cc1 (stereo not given)
active: [1] 13.1 µM
inactive: [2] | [3] | [4] | [5] | CD38, CD38 (gene 952) | CD40, CD40 (gene 958) | CD69, CD69 (gene 969) | [6] | [7] | [8] | [9] | [10] | [11] | [12]

CC(C)(C)[C@@H](O)[C@@H](Cc1ccc(Cl)cc1)n1cncn1
inactive: [1] | [2] | [3] | [4] | [5] | CD38, CD38 (gene 952) | CD40, CD40 (gene 958) | CD69, CD69 (gene 969) | [6] | [8] | [12]
active: [7] 8.51 µM | [9] 3.76 µM | [10] 7.99 µM

C#C[C@]1(O)CC[C@H]2[C@@H]3CCC4=CC(=O)CC[C@@H]4[C@H]3CC[C@@]21CC
active: [1] 2.43 µM | [2] 14.5 µM | [10] 6.98 µM
inactive: [3] | [4] | [5] | CD38, CD38 (gene 952) | CD40, CD40 (gene 958) | CD69, CD69 (gene 969) | [6] | [7] | [8] | [9] | [12]

CCCCCOC(=O)COc1cc(N2C(=O)C3=C(CCCC3)C2=O)c(F)cc1Cl
inactive: [1] | [2] | CD38, CD38 (gene 952) | CD69, CD69 (gene 969) | [6] | [8] | [9] | [10] | [12]
active: [3] 27.8 µM | [4] 20 µM | [5] 15 µM | CD40, CD40 (gene 958) 20 µM | [7] 15.8 µM | [11] 14.3 µM | [14] 1.29 µM

C=CCOC(Cn1ccnc1)c1ccc(Cl)cc1Cl (stereo not given)
active: [1] 0.27 µM | [7] 32.9 µM | [9] 13.9 µM | [10] 37.1 µM | [11] 31.9 µM | [13] 0.628 µM | [15] 2.52 µM | [16] 0.188 µM | [17] 3.95 µM
inactive: [2] | [3] | [4] | [5] | CD38, CD38 (gene 952) | CD40, CD40 (gene 958) | CD69, CD69 (gene 969) | [6] | [8] | [12]
